Test results: ChEMBL document CHEMBL4513216, “Probing the Open Global Health Chemical Diversity Library for Multistage-Active Starting Points for Next-Generation Antimalarials” (ACS Infect Dis, 2020)
Out of some 69,000 compounds screened, about 8,600 (12%) showed an effect of 50% or more. The list comes from a sample in which strong results are over-represented; it also holds similar structures and randomly drawn compounds.

Tested on: Plasmodium berghei
Experiment: Screen against P. berghei liver stage (PbLuc), transformed with Luciferase, at 10uM
Type: functional, HepG2
Conditions: tested at 10 uM

Compound | INHIBITION
COC(=O)c1ccc(OC)c(OC23CCCN(CC2)C3)c1 (centres undefined) | -9.76%
O=S(=O)(C1CC1)N1C[C@@H]2CN(Cc3ccoc3)CCO[C@@H]2C1 | -64.1%
CNc1ncc(CN(C)c2ncnc3onc(C)c23)cn1 | 62.9%
CN(CCS(C)(=O)=O)C1CCCN(Cc2noc(C3CC3)n2)C1 (centres undefined) | 47.3%
CN(C(=O)Cc1ccc2c(c1)OCCO2)C1CCCC1 | -138%
CC(C)c1nc(CN(C)C2CCN(CCNS(C)(=O)=O)C2)no1 (centres undefined) | 53.3%
CCOCCCn1c(NC(=O)c2cnn(C)c2)nc2ccccc21 | -4.73%
O=C(NCCn1nc(C2CCNC2)c2cccnc21)c1ccccn1 (centres undefined) | 3.91%
CC(C)c1ccccc1OCCNC(=O)N1CCC(CC(N)=O)CC1 | 5.76%
NC(=O)C(Cc1ccccc1)NS(=O)(=O)Cc1ccccc1F (centres undefined) | 50.5%
CC(C)C(=O)NCc1ccc(N2CCCC2)nc1 | -24.2%
CN(C)CC1CN(Cc2ccc(F)cc2)Cc2nccn2C1 (centres undefined) | 24.1%
COCCNC(=O)c1ccc2ccc(N(C)CC3CC3)n2c1 | 26%
CCSc1ccc(C(=O)N2CC[C@](C)(O)[C@H](C)C2)s1 | -5.12%
Fc1ccc(C2(NCc3ccccc3)CCOCC2)cc1 | 4.48%
COCCNc1ncc(-c2cc(C)no2)c(-c2ccco2)n1 | 47.4%
CN(Cc1nccn1CC(F)(F)F)C(=O)c1ccc(F)c(F)c1 | -17.4%
CCCOCC1CCN(C(=O)Cn2ncc(N3CCCC3)cc2=O)C1 (centres undefined) | -13.6%
Nc1ncc(-c2ccc(F)cc2)c(C2CCCNC2)n1 (centres undefined) | 28.3%
Cc1ncsc1CN1C[C@@H]2COC[C@]2(C(=O)NC2CC(F)(F)C2)C1 | 32.1%
COCCN1C(=O)[C@@H]2CC[C@H]1CN(c1ncccn1)C2 | -33.4%
O=S(=O)(C1CC1)N1CCC2(COCc3cnc(-c4cccnc4)nc32)C1 (centres undefined) | 32.1%
CN1CCC2(Cc3ccccc3CN(C(=O)CCN)C2)C1 (centres undefined) | 40%
CCS(=O)(=O)NCCN1CCN(C(C#N)c2ccccc2)CC1 (centres undefined) | 19.4%
CCc1nc(CN2CCCC(NCc3nnc(C4CC4)n3C)C2)no1 (centres undefined) | 1.75%
CN(CCOc1cccc(S(C)(=O)=O)c1)CC(F)F | 31.1%
Cc1nnsc1-c1nnc2sc(C3CCC3)nn12 | -13.1%

Compound | INHIBITION
Fc1cccc(Nc2nc(N3CCCC3)nc3c2CNCC3)c1 | 76.8%
Cc1nonc1NC(=O)CCn1cc(Br)ccc1=O | 20.3%
Cc1ccc(N2CCC3(CCN(C(=O)C4CCOC4)CC3)CC2)nn1 (centres undefined) | -45.8%
Cc1nc(C)c(C(=O)N2Cc3ccccc3OCC2Cn2ccnc2)s1 (centres undefined) | 51.7%
O=C(CCn1ccc2ccc(Br)cc21)NCc1ccc(C(=O)O)cc1 | 15.1%
CC1N(C)C(=O)COC12CCN(C(=O)Cc1ccsc1)CC2 (centres undefined) | 77.7%
CNC(=O)c1cc2c(nc1NCC(C)C)CCN(C)CC2 | 48.7%
COc1cc(N(C)Cc2noc(CC(C)C)n2)ncn1 | 43%
Cc1ncc(C(=O)N2CC(C(=O)N3CCCCCC3)C2)c(C)n1 | 27.7045%
CCC(C)C(=O)NCc1c(C)nn(C)c1N1CCCN(C)CC1 (centres undefined) | -1.32%
O=C(c1ccoc1)N1CCc2ncc(Cn3cccn3)n2CC1 | -3.33%
COc1nc2ccn(CCNc3cc(C)ccn3)c(=O)c2cc1C#N | 58.3%
Cc1nn(C)c(C)c1C1CCCN1C(=O)CCNS(C)(=O)=O (centres undefined) | -37.7%
CCCc1noc(C(C)S(=O)(=O)Cc2nc(C3CC3)no2)n1 (centres undefined) | 22.2%
Cc1cc(CN2C[C@@H]3COC[C@]3(CNC(=O)N3CCCC3)C2)no1 | 70.7%
Cc1occc(=O)c1OCC(=O)N1CCN(c2cccc(Cl)c2)CC1 | -5.77%
c1cnn(Cc2nnc3n2CCCN(c2nccs2)C3)c1 | 53.9%
COCCN1CCC(CNC(=O)Nc2ccc(-c3ccccc3)cc2)C1 (centres undefined) | 42.5%
NC(=O)c1c[nH]nc1NC(=O)c1ccc(Cl)cc1 | -6.3%
Cc1cccc(C(=O)N2CCN(C)CC2)c1NC(=O)c1ccncc1 | 52.6%
CN(CC(=O)NS(=O)(=O)c1ccsc1)Cc1ccccc1 | 9.76%
COCC1c2c(cnn2CC2CC2)CCN1Cc1ccsc1 (centres undefined) | -37.9%
O=C(c1ccsc1)N1CCc2onc(COc3ccccn3)c2C1 | 45.8%
COc1cn(CC(=O)N2CCN(c3ccc(F)cc3)CC2)c(C)cc1=O | 39.6%
CSc1ccc(C(=O)C2CCCN(C(=O)CCn3cncn3)C2)cc1 (centres undefined) | 22.2%
Fc1cccc(N2CCOC3(CCCN(c4nncs4)C3)C2)c1 (centres undefined) | -22.5%
CNC(=O)c1cnc(/C=C/c2cc(OC)cc(OC)c2)s1 | -76.5%
